Compound activity: PubChem BioAssay, The Scripps Research Institute Molecular Screening Center
MITF inh – blocks human microphthalmia-associated transcription factor; O75030; AlphaScreen MITF homodimerization, bead proximity signal; inhibition, % at 2.6 µM; actives 0.91% (n = 650,000); AID 1259374; in the data active = inhibition above about 50%;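 note: 0% = vehicle wells with protein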
TEAD-YAP block – TEAD-YAP interaction inhibition | HEK-TIYL cells, TEAD-Gal4/YAP UAS-luciferase luminescence | inhibition, % at 9.12 µM | actives 1.4% (n = 640,000); in the data active = inhibition above about 32%;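 note: 0% = median of test compound wells and 100% = reference inhibitor wells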
GPR151 ag – activates the human receptor GPR151; PathHunter beta-arrestin GPR151 cells, luminescence; activation, % at 11.2 µM; actives 1% (n = 650,000); AID 1508602; in the data active = activation above about 4.9%;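 note: 0% = median of compound wells and 100% = cells with positive control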
Target sequence (Q8TDV0 whole entry, looked up): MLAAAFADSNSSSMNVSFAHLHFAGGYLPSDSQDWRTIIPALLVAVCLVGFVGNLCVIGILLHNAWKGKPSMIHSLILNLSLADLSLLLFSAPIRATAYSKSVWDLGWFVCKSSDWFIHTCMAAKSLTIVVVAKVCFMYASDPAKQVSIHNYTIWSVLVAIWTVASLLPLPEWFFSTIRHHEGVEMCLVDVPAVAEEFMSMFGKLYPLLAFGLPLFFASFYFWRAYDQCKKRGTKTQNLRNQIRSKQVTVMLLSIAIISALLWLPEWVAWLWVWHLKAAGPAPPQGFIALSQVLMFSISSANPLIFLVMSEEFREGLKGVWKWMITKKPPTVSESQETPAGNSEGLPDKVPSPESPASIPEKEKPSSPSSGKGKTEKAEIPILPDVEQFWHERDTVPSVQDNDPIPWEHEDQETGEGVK
FBW7 activator – human FBW7 E3 ligase activation, primary screen; Q969H0; AlphaScreen FBW7–phospho-cyclin E peptide binding, activator screen; normalized activity (activation), % at 26.1 µM; actives 0.13% (n = 650,000); in the data active = normalized activity above about 1.9%;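 note: purified mutant Fbw7 with reduced substrate affinity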
Active calls of the source: *. A selection: hits, their analogues and other compounds. The true share with any hit is near 3.5%.

`O=C(COc1ccccc1)NCCc1nnc2n1CCN(C/C=C/c1ccccc1)CC2` gave MITF inh 15, TEAD-YAP block 4, GPR151 ag -1 and FBW7 activator 0.
For COC(=O)c1sc2cc([N+](=O)[O-])cc(Sc3ccccc3)c2c1N the results were MITF inh -1, TEAD-YAP block 1, GPR151 ag 0 and FBW7 activator 0.
Screening CC(C)C(=O)NC(c1ccc(N(C)C)cc1)c1ccc2cccnc2c1O (stereo unspecified) returned MITF inh 31, TEAD-YAP block 84*, GPR151 ag 0 and FBW7 activator -2.
`CCOc1ccc(NC(=O)CC2S/C(=N\N=C3/C=C(C)CC(C)(C)C3)NC2=O)cc1` (stereo unspecified) gave MITF inh 15, TEAD-YAP block 7, GPR151 ag 2 and FBW7 activator 0.
`CCOC(=O)N1CCN(C(=O)N2c3ccccc3Sc3ccccc32)CC1` gave MITF inh -2, TEAD-YAP block 56*, GPR151 ag 1 and FBW7 activator 0.
CCOc1ccc2nc(SCCC(=O)Nc3ccccc3)sc2c1 was read as MITF inh -4, TEAD-YAP block 36*, GPR151 ag 1 and FBW7 activator 0.
Screening Cc1ccn2cc(-c3cccc(Cl)c3)nc2c1 returned MITF inh 18, TEAD-YAP block -29, GPR151 ag -7 and FBW7 activator 0.
Cc1ccccc1-n1nc2c(c1NC(=O)c1cccc(Cl)c1)CSC2 was read as MITF inh 23, TEAD-YAP block 3, GPR151 ag 2 and FBW7 activator 0.
`CCOC(=O)c1c(N)sc(C(=O)Nc2ccc(C)c(Cl)c2)c1C` gave MITF inh 3, TEAD-YAP block 35*, GPR151 ag -4 and FBW7 activator 0.
For NC(=O)c1c(NC(=O)c2ccccc2Cl)sc2c1CCCC2 the results were MITF inh -4, TEAD-YAP block -24, GPR151 ag 0 and FBW7 activator 0.
For COCCNCCCCOc1c(Cl)cc(C)cc1Br the results were MITF inh 41, TEAD-YAP block 2, GPR151 ag -1 and FBW7 activator 0.
COc1ccccc1N1CCN(c2ncc(C(=O)N3CCN(c4ccccn4)CC3)c3ccccc23)CC1 was read as MITF inh 13, TEAD-YAP block 1, GPR151 ag -1 and FBW7 activator 1.
Cn1nnnc1Sc1ccc([N+](=O)[O-])c2cnccc12 was read as MITF inh -9, TEAD-YAP block 35*, GPR151 ag 0 and FBW7 activator 0.
N#Cc1cnc(N)c(C#N)c1Nc1ccccc1 was read as MITF inh 4, TEAD-YAP block 38*, GPR151 ag -1 and FBW7 activator 0.
CC(C)C(OC(=O)c1ccco1)C(=O)NCc1ccccc1 (stereo unspecified) was read as MITF inh -5, TEAD-YAP block 59*, GPR151 ag 1 and FBW7 activator 0.
For CCOC(=O)C1=C(C)NC2=C(C(=O)CC(c3ccc(OC)cc3)C2)C1c1ccccc1OC(C)C (stereo unspecified) the results were MITF inh 17, TEAD-YAP block -5, GPR151 ag 1 and FBW7 activator 0.
Screening CC(C)Cc1ccc(-c2cc(C(=O)N/N=C/c3ccncc3)[nH]n2)cc1 returned MITF inh 6, TEAD-YAP block 45*, GPR151 ag 0 and FBW7 activator 0.
Cc1[nH]n2c(=O)cc(C(C)(C)C)nc2c1-c1cccs1 was read as MITF inh 13, TEAD-YAP block 50*, GPR151 ag -1 and FBW7 activator 0.
CCCCCOC(=O)C1=C(C)NC2=C(C(=O)CCC2)C1c1ccc(OCc2ccccc2)c(OC)c1 (stereo unspecified) was read as MITF inh 6, TEAD-YAP block 2, GPR151 ag 0 and FBW7 activator 0.
CC(C)CC(=O)Nc1ccc(S(=O)(=O)N2CCC(c3nc4ccccc4[nH]3)CC2)cc1 was read as MITF inh 20, TEAD-YAP block 34*, GPR151 ag 1 and FBW7 activator 0.
Screening N.N.N.N.N.N.N.N.N.N.N.N.N.N.O.O.[Cl-].[Cl-].[Cl-].[Cl-].[Cl-].[Cl-].[Ru+2].[Ru+2].[Ru+2] returned MITF inh 47, TEAD-YAP block 41*, GPR151 ag 0 and FBW7 activator 1.
For CCOc1ccc(NC(=O)c2ccc(C(C)(C)C)cc2)cc1 the results were MITF inh -13, TEAD-YAP block -29, GPR151 ag -1 and FBW7 activator 0.
For CC(c1ccco1)N(C)Cc1ccc(C(N)=O)c(=O)[nH]1 (stereo unspecified) the results were MITF inh -2, TEAD-YAP block 3, GPR151 ag 0 and FBW7 activator 0.
O=C(N/N=C\c1cn(Cc2ccccc2)c2ccccc12)c1ccncc1 was read as MITF inh 11, TEAD-YAP block 22, GPR151 ag -1 and FBW7 activator 1.
